Glioma ERSR ind: induces the endoplasmic reticulum stress response in human glioma cells; 420,000 tested, 0.02% active; U87-MG GRP78 promoter luciferase reporter, 16 h; Potency, µM, without a hit: at the top dose activation, actives largely listed as activators; also: series mostly up to about 76 µM; % of control where 0% means no effect; nearly all actives have a fitted effect of over 35% in size
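Stably transfected U87-MG glioma cells carrying a GRP78-based luciferase sensor; 16 h compound incubation. Luminescence end-point read 10 min after Bright-Glo addition at room temperature.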
MBNL1 CUG block: MBNL1-poly(CUG) RNA binding inhibition. 280,000 tested, 0.036% active. Potency, µM (highest dose often 57.5 µM), for inactives: at the top dose activity change, negative = inhibition, most hits filed as inhibitors. AID 2675. Q9NR56. TR-FRET MBNL1-His/biotin-(CUG)12 binding, 665/545 ratio; active = well fitted inhibition curve with a large enough effect in the signal ratio, with a control signal flat, not every such curve was filed as active; inconclusive = small, poorly fitted or top-dose-only effect, or effect the other way, or a change in a side signal; inactive = no such curve, though single readings can be large or run the other way; the % refers to the signal ratio; also: % is scaled to controls: 0 for no effect and ±100 for the full control effect
Target sequence (Q9NR56 whole entry, looked up): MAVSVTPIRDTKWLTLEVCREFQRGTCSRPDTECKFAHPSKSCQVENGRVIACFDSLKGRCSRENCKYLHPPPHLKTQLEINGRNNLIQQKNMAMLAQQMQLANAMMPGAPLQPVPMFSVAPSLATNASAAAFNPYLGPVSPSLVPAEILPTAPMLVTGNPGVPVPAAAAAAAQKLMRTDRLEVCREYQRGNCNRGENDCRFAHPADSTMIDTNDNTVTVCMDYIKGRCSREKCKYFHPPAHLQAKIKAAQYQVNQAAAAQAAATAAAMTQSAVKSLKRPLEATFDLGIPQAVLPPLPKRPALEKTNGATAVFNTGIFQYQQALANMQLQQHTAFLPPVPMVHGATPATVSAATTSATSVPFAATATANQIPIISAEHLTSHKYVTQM
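Inhibition of protein-RNA binding appears as loss of TR-FRET between terbium anti-His antibody on MBNL1-His and streptavidin-XL665 on biotin-(CUG)12. Activity is normalized to buffer-only and uninhibited-complex controls.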
Abeta yeast res: compounds reversing amyloid beta toxicity in yeast; Potency, µM (top dose mostly 46.1 µM), most hits filed as activators; AID 1347071; yeast expressing A-beta42, growth rescue, OD600, 48 h; response scale: 0% DMSO, 100% iron-clioquinol control; 410,000 tested, 0.063% active; also: nearly all actives have a fitted effect of over 55% in size
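Yeast A-beta toxicity model in growth medium with pinned compounds, 48 h at 30 C; growth read as absorbance at 600 nm. Normalized to FeCl3/clioquinol equimolar mix (positive) and DMSO (negative).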
TDP43 rescue: TDP-43 toxicity inhibition in yeast; 410,000 tested, 1.8% active; Potency, µM (doses to about 46.1 µM), inactives show top-dose growth rescue (activation), usual class: activators; TDP-43 expressing yeast growth rescue, BacTiter-Glo, 24 h; AID 652104; also: % of control where 0% means no effect; nearly all actives have a fitted effect of over 50% in size
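Cell-based yeast growth screen: TDP-43 expression induced in galactose, inoculum OD600=0.02 after raffinose pregrowth to mid-log. Read-out BacTiter-Glo luminescence at 24 hr, 30 deg C; inhibition of toxicity seen as signal increase.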
aSyn rescue: alpha-synuclein toxicity inhibition in yeast; Yeast expressing alpha-synuclein, growth rescue, BacTiter-Glo, 24 h; Potency, µM (titrated, usually from 46.1 µM), inactives show at the top dose growth rescue (activation), actives largely listed as activators; 370,000 tested, 0.14% active; also: % of control where 0% means no effect; nearly all actives have a fitted effect of over 65% in size
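Screening used galactose-induced yeast with toxic alpha-synuclein levels, exposed to compound for 24 hr at 30 deg C. Cell growth, read with BacTiter-Glo luminescence, gave the measured signal.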
FUS yeast rescue: suppressors of FUS proteinopathy in yeast; S. cerevisiae FUS-expressing, growth rescue, OD600, 24 h; Potency, µM (titrated, usually from 76.6 µM), usual class: activators; 390,000 tested, 0.24% active; AID 1347120;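 also: plate controls were DMSO vehicle for no effect and reference control for full effect; nearly all actives have a fitted effect of over 55% in size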
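Compound concentration series was pinned onto galactose-induced FUS-expressing yeast seeded at OD 0.005. Plates sat 24hr at 30C; absorbance at 600 nm gave growth. DMSO served as background control.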
Active calls of the source: *; i = inactive; ? = inconclusive; . = not tested or not shown; [ ] = remark or other dose. Only some compounds are listed: those with a hit (about 2% of all), similar ones and a draw of the others. Unless noted, calls follow the shape of the dose curve; as a rule, active = well fitted curve in the direction sought with a large enough effect; inconclusive = small, poorly fitted or top-dose-only effect, or another doubt; inactive = no such curve, though single readings can be large; an effect the other way counts as inactive or inconclusive. Potency is read from the fitted curve at half-maximal effect.

SMILES	Glioma ERSR ind	MBNL1 CUG block	Abeta yeast res	TDP43 rescue	aSyn rescue	FUS yeast rescue
Cc1c(C(=O)NCC2(N3CCOCC3)CCCCC2)cnn1-c1nccc(-c2ccccc2F)n1	1%	.	.	.	.	.
O=C(Nc1nc(-c2cccs2)c(C(=O)C(F)(F)F)s1)c1ccccc1	-2%	140%	i	16%	-3%	i
COc1ccc(OC(=O)c2ccncc2)cc1	-2%	-4%	i	27%	6%	i
COc1ccc(-n2c(COc3ccc(C)cc3)nnc2SCC(=O)c2ccc(-c3ccccc3)cc2)cc1	.	.	.	.	.	i
Cc1ccc(CNS(=O)(=O)c2ccc(Br)s2)cc1	-4%	-9%	i	?	14%	i
Cc1ccc(SCCNC(=S)Nc2cc(C)ccc2C)cc1	-1%	-2%	?	14µM*	4%	i
Cc1c(C(=O)NCc2ccccc2Cl)sc2nc3n(c(=O)c12)CCCC3	1%	.	i	?	.	i
Cc1cc(=O)[nH]c(N/N=C/c2cc(C)n(-c3ccccc3)c2C)n1	-5%	-1%	i	-18%	1%	32µM*
Fc1ccc(Nc2ncnc3c2nc2n3CCCCC2)c(F)c1	-5%	.	i	11µM*	.	i
CC1=C(C(=O)N(C(C)C)C(C)C)CC(CC(=O)NCc2cccc3ccccc23)C(=O)N1Cc1ccccc1 (configuration not stated)	-4%	.	i	10%	0%	i
O=C(CSCc1ccccc1)Nc1cc([N+](=O)[O-])ccc1F	-1%	19%	i	11µM*	4%	i
CCOC(=O)c1nnc(-c2ccccc2)nc1NCc1ccc(Cl)cc1	-6%	5%	i	13µM*	2%	i
CCN(CC)/[N+]([O-])=N/OCOC(=O)c1ccccc1OC(C)=O	0%	.	.	.	9%	.
O=S(=O)(NCc1ccccc1)c1ccc(Br)s1	-3%	-2%	i	11µM*	10%	i
Cc1cc(=O)n(CC(=O)N2CCN(c3ccc(F)cc3)CC2)c2c1c(C)nn2C	-2%	.	i	11µM*	.	i
Cc1ncc(Cc2ccccc2)c(C2CCN(S(=O)(=O)C[C@]34CC[C@H](CC3=O)C4(C)C)CC2)n1	-1%	.	.	.	.	.
CC(C)(C)c1ccc(-c2cn(C[C@H](Cc3ccccc3)n3c(=O)c4ccccc4n3Cc3ccco3)nn2)cc1	.	.	.	.	.	i
CC(/C=N/NC(=O)CSc1ccccn1)=C\c1ccc(C(C)C)cc1	6%	-4%	i	20µM*	8%	.
COc1cccc(CNC(=O)c2c(C)nn(-c3cccc(C)c3)c2-n2cccc2)c1	-2%	.	i	35µM*	.	i
CCNC(=O)C1=C(O)c2sccc2N(C)S1(=O)=O	-2%	-3%	i	8.9µM*	6%	i
CCC1CN(CC(=O)NCc2n[nH]c3c2CCCCC3)Cc2cc(OC)ccc2O1 (configuration not stated)	-3%	.	.	.	.	.
COc1ccc(C(=O)CSc2nc(-c3ccccn3)nc(C)c2Cl)cc1	-3%	11%	i	?	-11%	i
COC(=O)c1cc(NC(=O)Cn2nc(-c3ccccc3)c3c(c2=O)CCCC3)cc(C(=O)OC)c1	-3%	.	i	19%	.	i
CCn1c(=O)n(CC(=O)N2CCCC2)c(=O)c2ccccc21	.	.	.	.	.	i
c1ccc(C[n+]2c(-c3ccccc3)csc2Nc2ccccc2)cc1	5%	?	i	2%	2%	.
SMILES	Glioma ERSR ind	MBNL1 CUG block	Abeta yeast res	TDP43 rescue	aSyn rescue	FUS yeast rescue
CCc1ccc(C2=CC(c3cccc(C)c3)n3c(nc4ccccc43)N2)cc1 (configuration not stated)	-8%	.	i	13µM*	.	i
COCc1c(C(=O)NC2CCOC(C)(C)C2)cnn1-c1nccc(-c2cccs2)n1 (configuration not stated)	0%	.	.	.	.	.
Cc1cc2n(n1)C(c1ccccc1Cl)Nc1ccccc1-2 (configuration not stated)	3%	-7%	i	?	-11%	i
O=C(/C=C/c1cccs1)Nc1cccc(NC(=O)/C=C/c2cccs2)n1	-6%	24%	i	7.9µM*	-8%	i
COc1cccc(N2CCN(C(=S)Nc3ccccc3OC)CC2)c1	-6%	-2%	i	0%	1%	i
COc1cc2nc(N3CCOCC3)nc(NC3CCN(C)CC3)c2cc1OC	.	.	.	.	1%	.
Oc1ccc(Cl)cc1N=Nc1ccccc1	2%	2%	i	-2%	7%	i
COc1cccc(-c2cnc3c(NC=O)cc(-c4cc(OC)c(OC)c(OC)c4)cn23)c1	-7%	.	i	?	-19%	28µM*
COc1cccc(NC(=O)COC(=O)/C=C/c2c(C)nn(-c3ccccc3)c2C)c1	-1%	.	i	20µM*	-17%	i
Cc1c(CC(=O)N2CCC(C(=O)O)CC2)c(=O)oc2cc3c(cc12)CCC1(CCCCC1)O3	1%	-1%	i	7%	-2%	i
CCOc1ccc(-n2c(SCC(=O)Nc3ccc(OCc4ccccc4)cc3)nnc2-c2ccc(Cl)cc2)cc1	.	.	.	.	.	i
COc1cccc(Nc2nc(N)c([N+](=O)[O-])c(NCc3ccccc3)n2)c1	-7%	8%	i	25µM*	2%	i
c1ccc(Nc2nc(-c3cccs3)cs2)nc1	-6%	29%	i	35µM*	-21%	i
O=S(=O)(NCC(c1cccs1)S(=O)(=O)c1ccccc1)c1ccccc1 (configuration not stated)	-5%	.	i	2.8µM*	.	i
CCn1c(-c2ccccc2F)nc2cc(NC(C)=O)cc(C(=O)N3CCCCC3c3nccn3C)c21 (configuration not stated)	-3%	.	.	.	.	.
COc1ccc(-c2coc3c(C(=O)Nc4cccnc4)cccc23)c(C)c1	-1%	.	i	18µM*	-13%	?
CCOC(=O)N1CCC(N(CCN(C)C)C(=S)Nc2cccc(C)c2)CC1	-4%	-1%	i	2%	-2%	i
O=C(NC(=S)Nc1ccccc1O)c1cncc(Br)c1	-1%	.	?	11%	18µM*	i
O=C(O)c1ccc(COc2ccc3ccccc3c2/C=C2/NC(=O)N(c3ccccc3)C2=O)cc1	0%	?	i	4%	-1%	35µM*
COc1cc(C(=S)N2CCOCC2)ccc1OC(=O)c1cc([N+](=O)[O-])cc([N+](=O)[O-])c1	-3%	?	i	8%	0%	.
Cc1c(C(=O)N2CC3CCC2C3)sc2ncnc(NCCc3c[nH]c4ccccc34)c12 (configuration not stated)	-2%	.	.	.	.	.
Cc1cccc(OCCn2c(-c3ccco3)nc3ccccc32)c1	10%	-11%	i	11µM*	-8%	i
